Records with an inconclusive call do not appear. The source made the active and inactive calls. How the source made its calls, unless noted: active means hit-call score of the fitted dose curve at least 0.9, where 1 is the maximum; inconclusive means response in the unintended direction; inactive means score below 0.9.

Consider 46 compounds from PubChem BioAssay (EPA / NIEHS).

Experiment [1] is described as follows: TOX21_p53_BLA_p3_viability: Viability Assessment in the Tox21 HCT-116 p53 Agonism Beta-lactamase Assay, Phase 3 (AID 2283593).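 Further: cells exposed to compound for 16 h before reading.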 Summed up: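 HCT-116 cells (4000/well) rested 5 h at 37C, then got DMSO compounds by pin tool (217-fold dilution) for 16 h at 37C, 5% CO2. After the bla read, CellTiter-Glo was added and luminescence read at 30 min, room temperature.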

Experiment [2] addresses Cellular tumor antigen p53 (Homo sapiens) (UniProt P04637). Put plainly: TOX21_p53_BLA_p5_ratio: Tox21 HCT-116 p53 Agonism Beta-lactamase Assay, Ratio, Phase 5 (AID 2283599). Put shortly:
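HCT-116 cells carrying a p53-inducible beta-lactamase reporter were seeded at 4000 cells/well and dosed after 5 h with compound in DMSO (217-fold dilution). After 16 h at 37C, CCF4-AM substrate was added for 2 h, and the 460/530 nm emission ratio was scored as gain-of-signal versus DMSO.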

Experiment [3] in a line: TOX21_p53_BLA_p5_viability: Viability Assessment in the Tox21 HCT-116 p53 Agonism Beta-lactamase Assay, Phase 5 (AID 2283600). Put shortly:
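After the 460/530 nm beta-lactamase measurement, the wells received an ATP-detection luciferase reagent; signal was read 30 min later at RT. Compound treatment lasted 16 h on cells pre-incubated 5 h post-seeding.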

In experiment [4] the target is Cellular tumor antigen p53 (Homo sapiens) (UniProt P04637). Kind of experiment: TOX21_p53_BLA_p4_ratio: Tox21 HCT-116 p53 Agonism Beta-lactamase Assay, Ratio, Phase 4 (AID 2283601). Summed up: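 HCT116 cells carrying an inducible beta-lactamase reporter were plated at 4000 cells/well, rested 5 h, then exposed to compounds in DMSO (217-fold dilution) for 16 h at 37C. CCF4-AM substrate was loaded 2 h at room temperature; 460/530 nm emission ratio scored gain-of-signal versus DMSO.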

Experiment [5] has the same target. Kind of experiment: TOX21_p53_BLA_p3_ratio: Tox21 HCT-116 p53 Agonism Beta-lactamase Assay, Ratio, Phase 3 (AID 2283596). Put shortly:
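HCT116 p53-bla cells (4000/well) given compound in DMSO (217-fold dilution) after 5 h, incubated 16 h at 37C. CCF4-AM substrate 2 h at room temperature; 460/530 nm emission ratio, gain fitted against DMSO.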

Experiment [6] can be described thus: TOX21_p53_BLA_p4_viability: Viability Assessment in the Tox21 HCT-116 p53 Agonism Beta-lactamase Assay, Phase 4 (AID 2283597).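 Further: hits lower the luminescence signal meaning cytotoxicity.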 Summed up:
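Following a 16 h exposure at 37C, the treated HCT116 wells were first read for the FRET ratio. They were then lysed with CellTiter-Glo, and ATP luminescence was recorded after 30 min at room temperature.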

The nature of experiment [7]: ACEA_ER_AUC_viability: ACEA Biosciences xCELLigence Real-Time Cell Analysis on Estrogen Receptor Agonism for Viability (AID 2283782).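 Further: continuous compound exposure with impedance area under curve over 80 h; hit means loss of impedance signal meaning reduced cell growth or viability.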 Summed up:
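T-47D human breast cells in phenol red-free RPMI1640 with 10% charcoal-stripped FBS were dosed with an 8-point 1:4 dilution series from 100 uM top final concentration, in duplicate. Impedance-based growth was followed for 80 h; AUC analysed versus DMSO.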

In experiment [8] the target is PGR (gene 5241) (UniProt P06401). Put plainly: TOX21_PR_BLA_Followup_Antagonist_ratio: Tox21 HEK293 Progesterone Receptor (PR) Antagonism Beta-lactamase Follow-Up Assay, Ratio (AID 2283934).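 Further: PR-UAS-bla HEK293T cells stimulated with 1 nM R5020 agonist for 16 hr.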 Summed up:
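Antagonist mode used 1 nM R5020 (final) as agonist on a beta-lactamase reporter line in HEK293T cells. Activity was taken from the substrate cleavage ratio after 16 hr exposure.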

Experiment [9] is described as follows: TOX21_PR_BLA_Followup_Agonist_viability: Viability Assessment in the Tox21 HEK293 Progesterone Receptor (PR) Agonism Beta-lactamase Follow-Up Assay (AID 2283935).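 Further: signal loss means lower viability so actives are cytotoxic.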 Put shortly: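 Multiplexed viability counter-screen: ATP-coupled luciferase signal measured after 30 min at room temperature, following 16 hr compound treatment of PR-UAS-bla HEK293T cells grown in charcoal-stripped serum.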

Experiment [10] can be described thus: TOX21_PR_BLA_Followup_Antagonist_viability: Viability Assessment in the Tox21 HEK293 Progesterone Receptor (PR) Antagonism Beta-lactamase Follow-Up Assay (AID 2283936).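 Further: hits lower the luminescence signal meaning cytotoxicity.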 Summed up: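 PR-UAS-bla HEK293T cells (3,000/well, 2% charcoal-stripped FBS) given compound plus R5020 agonist, 16 h at 37C. CellTiter-Glo added after bla read, 30 min at room temperature; luminescence loss indicates cytotoxicity.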

Experiment [11] has as its target PGR (gene 5241) (UniProt P06401). Kind of experiment: TOX21_PR_LUC_Followup_Agonist: Tox21 HEK293 Progesterone Receptor (PR) Agonism Luciferase Follow-Up Assay (AID 2283937; active means hit-call score of the fitted dose curve at least 0.9, where 1 is the maximum; inactive means score below 0.9). Put shortly: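 Agonist mode: reporter cells carrying PR-A and luciferase are treated 16 h with test compounds at 37C. Luciferase induction is measured by luminescence and fitted upward against DMSO.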

For experiment [12] the target is unchanged. Kind of experiment: TOX21_PR_LUC_Followup_Antagonist: Tox21 HEK293 Progesterone Receptor (PR) Antagonism Luciferase Follow-Up Assay (AID 2283938).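 Further: curve fitted upward as signal gain over DMSO baseline despite antagonist label.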 Put shortly:
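Luminescence from ONE-Glo was measured 30 min after reagent addition, following 16 h exposure of HEK293-PR-A-luc cells (3,000/well, plated 5 h earlier) to DMSO-dissolved compounds at 37C; DMSO served as baseline.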

Experiment [13] in a line: TOX21_PR_LUC_Followup_Antagonist_viability: Viability Assessment in the Tox21 HEK293 Progesterone Receptor (PR) Antagonism Luciferase Follow-Up Assay (AID 2283940). Summed up:
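Cellular ATP, measured with luciferase-coupled CellTiter-Glo, served as the viability endpoint after HEK293-PR-A-luc cells were exposed to test compounds for 16 h at 37C.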

The nature of experiment [14]: TOX21_PR_LUC_Followup_Agonist_viability: Viability Assessment in the Tox21 HEK293 Progesterone Receptor (PR) Agonism Luciferase Follow-Up Assay (AID 2283941).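 Further: loss of signal means cytotoxicity so actives lower viability.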 Summed up: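 Luminescent ATP quantitation (CellTiter-Glo) serves as the read-out; a drop flags cytotoxic compounds. Cells are HEK293-PR-A-luc grown in 10% charcoal-stripped FBS, plated 3,000/well, and exposed to compound for 16 h.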

Chain of PGR (gene 5241) (P06401 whole entry, looked up): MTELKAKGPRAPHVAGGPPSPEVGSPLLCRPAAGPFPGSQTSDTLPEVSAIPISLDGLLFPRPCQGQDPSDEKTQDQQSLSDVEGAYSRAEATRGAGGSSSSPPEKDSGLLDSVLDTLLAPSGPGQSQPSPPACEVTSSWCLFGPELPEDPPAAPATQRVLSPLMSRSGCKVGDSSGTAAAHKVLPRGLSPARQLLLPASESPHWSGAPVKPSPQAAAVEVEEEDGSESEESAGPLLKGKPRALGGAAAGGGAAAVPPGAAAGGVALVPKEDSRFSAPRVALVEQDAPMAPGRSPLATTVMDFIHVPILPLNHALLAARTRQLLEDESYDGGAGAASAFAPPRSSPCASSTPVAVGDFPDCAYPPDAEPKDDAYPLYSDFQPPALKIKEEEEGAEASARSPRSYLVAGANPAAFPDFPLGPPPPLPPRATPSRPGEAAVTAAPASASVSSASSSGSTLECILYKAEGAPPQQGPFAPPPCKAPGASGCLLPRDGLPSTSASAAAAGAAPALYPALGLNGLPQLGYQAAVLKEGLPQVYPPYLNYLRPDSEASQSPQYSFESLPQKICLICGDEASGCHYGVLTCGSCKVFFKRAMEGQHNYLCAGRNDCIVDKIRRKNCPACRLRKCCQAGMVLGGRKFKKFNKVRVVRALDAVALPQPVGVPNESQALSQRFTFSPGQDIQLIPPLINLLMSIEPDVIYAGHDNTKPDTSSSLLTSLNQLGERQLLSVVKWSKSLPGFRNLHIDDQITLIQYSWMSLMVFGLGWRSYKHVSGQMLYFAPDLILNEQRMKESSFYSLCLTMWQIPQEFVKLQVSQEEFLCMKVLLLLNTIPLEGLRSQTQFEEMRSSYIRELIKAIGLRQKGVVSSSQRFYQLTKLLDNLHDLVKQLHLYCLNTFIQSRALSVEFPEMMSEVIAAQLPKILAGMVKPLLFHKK
Chain of Cellular tumor antigen p53 (Homo sapiens) (P04637 whole entry, looked up): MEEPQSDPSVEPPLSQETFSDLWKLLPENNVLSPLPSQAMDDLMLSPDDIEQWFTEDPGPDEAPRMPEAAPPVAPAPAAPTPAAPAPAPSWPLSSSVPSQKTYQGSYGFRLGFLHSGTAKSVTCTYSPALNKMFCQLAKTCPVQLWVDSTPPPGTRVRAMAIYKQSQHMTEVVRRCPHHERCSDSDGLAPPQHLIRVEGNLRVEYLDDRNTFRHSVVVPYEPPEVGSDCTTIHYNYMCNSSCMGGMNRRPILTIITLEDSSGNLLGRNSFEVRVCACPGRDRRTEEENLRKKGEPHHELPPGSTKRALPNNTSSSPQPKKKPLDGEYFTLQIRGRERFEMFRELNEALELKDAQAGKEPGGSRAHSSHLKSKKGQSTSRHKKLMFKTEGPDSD

In the case of `CCOC(=O)C(C)(C)C`, the result in experiment [1], in experiment [2], in experiment [3] and in [4] was inactive.
Take `CCCCc1ncc(/C=C(\Cc2cccs2)C(=O)O)n1Cc1ccc(C(=O)O)cc1`: the outcome in experiment [1], in [2] and in experiment [4] was inactive.
Turning to `CN(C)CCCN1c2ccccc2Sc2ccccc21`, the result in [5] was inactive.
Consider `CN(C)CCCOc1nn(Cc2ccccc2)c2ccccc12`, for which, in experiment [5], the result was inactive.
Regarding `CCCCOCCOC(=O)CCCCCCCCC(=O)OCCOCCCC`, the call in [1], in experiment [3] and in experiment [4] was inactive.
Take `c1ccc2cnncc2c1`: the outcome in [1], in experiment [2] and in [4] was inactive.
For `CN(C)CCCSc1ccccc1NC(=O)/C=C/c1ccccc1`, the result in [5] and in [6] was inactive.
Take `CN1CCN2c3ncccc3Cc3ccccc3C2C1` (configuration not stated): the result in experiment [5] was inactive.
Regarding `CCCCS(=O)(=O)N[C@@H](Cc1ccc(OCCCCC2CCNCC2)cc1)C(=O)O`, the call in experiment [1], in [2] and in experiment [4] was inactive.
`CN1[C@@H]2CC[C@H]1CC(OC(=O)c1c[nH]c3ccccc13)C2` (some centres not stated): in [5], the outcome was inactive.
As to `N#CSc1ccc(N)c([N+](=O)[O-])c1`, the result in experiment [5], in experiment [6] and in experiment [2] was inactive.
Regarding `CCN1CCCC(OC(=O)C(c2ccccc2)c2ccccc2)C1` (configuration not stated), the outcome in [5] was inactive.
On to `CCCC(=O)Nc1ncnc2c1ncn2[C@@H]1O[C@@H]2COP(=O)(O)O[C@H]2[C@H]1OC(=O)CCC`, for which the compound was called inactive in experiment [1], in [2], in experiment [3] and in experiment [4].
Regarding `CN1CCN(C2=Nc3ccccc3Oc3ccc(Cl)cc32)CC1`, the outcome in [5], in [6] and in experiment [2] was inactive.
As to `Cc1cccc(C)c1N(CCCc1cccnc1)C(=O)C(C)N` (configuration not stated), the call in experiment [1] and in [4] was inactive.
Consider `[Cl-].[Cl-].[NH-]CC[NH-].[Pt+4]`, for which the result in experiment [5] was inactive.
Same read-out and setting: with `CN(C)CCN1C(=O)c2ccccc2N(C)c2ccccc21` the entry was “inactive”.
As for `CC(C)CCCC(=O)O`, the result in [5] and in [6] was inactive.
One may read the AC50 as the concentration giving half of the maximal activity seen. Turning to `COCCOC(=O)CC#N`, the compound was called inactive in experiment [1], in experiment [2], in [3] and in experiment [4]. Further, in experiment [7], the AC50 was 50 µM (active).
Take `CCCSSC(CCO)=C(C)N(C=O)Cc1cnc(C)nc1N`: the result in experiment [5] and in experiment [6] was inactive.
With `O=C(O)[C@H]1/C(=C/CO)O[C@@H]2CC(=O)N21`, the outcome in [5], in experiment [6] and in [2] was inactive.
As to `Cc1cccc(O)c1N`, the compound was called inactive in experiment [1], in experiment [2] and in [4].
With `CCC(=O)c1cccc(Cl)c1`, the call in [1], in experiment [3] and in experiment [4] was inactive.
With `CCCCC/C=C\C/C=C\CCCCCCCC(=O)NC(C)c1ccccc1` (configuration not stated), the call in experiment [1], in experiment [2] and in [4] was inactive.
For `FC(F)(F)c1ccccc1`, the result in experiment [1], in experiment [2] and in [3] was inactive.
For the compound `Cc1nnc(C(=O)NC(C)(C)c2nc(C(=O)NCc3ccc(F)cc3)c(O)c(=O)n2C)o1`, the result in [5] was inactive.
For the compound `Cc1ccc(NC(N)=O)cc1`, the compound was called inactive in experiment [1], in experiment [2] and in experiment [4].
In the case of `CNc1c2c(nn1C)CCCC2`, the outcome in experiment [5], in experiment [6] and in [2] was inactive.
On to `OC1CCCc2ccccc21` (configuration not stated), for which the compound was called inactive in experiment [1], in experiment [3] and in experiment [4].
On to `Cn1c(N)nc2nc[nH]c2c1=O`, for which the call in [1], in experiment [3] and in experiment [4] was inactive.
For `CCC(=O)Nc1ccc(O)cc1`, the outcome in experiment [1] and in [4] was inactive.
For `CCN(C)C(=O)Oc1cccc([C@H](C)N(C)C)c1`, the result in [5], in experiment [6] and in experiment [4] was inactive.
As for `CCN(CC)CCNC(=O)c1cc(S(C)(=O)=O)ccc1OC`, the outcome in experiment [5], in experiment [6], in [2], in experiment [3] and in [4] was inactive.
As for `Cc1ccc(O)c(N)c1`, the result in experiment [5], in experiment [2], in [3] and in experiment [4] was inactive.
As for `ClC(Cl)Cl`, the result in experiment [5], in experiment [6], in [2], in experiment [3] and in experiment [4] was inactive.
For the compound `CO/N=C(\C(=O)N[C@@H]1C(=O)N2C(C(=O)O)=C(CSc3nc(C)c(CC(=O)O)s3)CS[C@H]12)c1csc(N)n1`, the outcome in [5], in experiment [6], in [2] and in experiment [3] was inactive.
For the compound `O=C(CCN1CCN(CCO)CC1)N1c2ccccc2Sc2ccc(C(F)(F)F)cc21`, the outcome in experiment [5], in experiment [6], in experiment [2] and in [4] was inactive.
With `CC[C@H]1OC(=O)C[C@@H](O)[C@H](C)[C@@H](O[C@@H]2O[C@H](C)[C@@H](O)[C@H](N(C)C)[C@H]2O)[C@@H](CCN2C[C@H](C)C[C@H](C)C2)C[C@@H](C)C(=O)/C=C/C(C)=C/[C@@H]1CO[C@@H]1O[C@H](C)[C@@H](O)[C@@H](OC)[C@H]1OC`, the outcome in [5], in experiment [2] and in experiment [3] was inactive.
For the compound `COc1ccc(NS(=O)(=O)c2ccc(N)cc2)nn1`, the result in [5], in experiment [2], in experiment [3] and in experiment [4] was inactive.
Consider `O=C(O)C(O)[C@H](O)[C@@H](O)[C@H](O)[C@H](O)CO` (some centres not stated), for which the outcome in [5], in [6], in experiment [2], in experiment [3] and in [4] was inactive.
As to `C=N[C@@H](C(=O)N[C@@H]1C(=O)N2[C@@H]1SC(C)(C)[C@@H]2C(=O)O)c1ccccc1`, the result in experiment [5], in experiment [6], in experiment [2], in experiment [3] and in [4] was inactive.
Take `C=CCSSSCC=C`: in experiment [5], the AC50 is 8.68 µM (active). Moreover, the outcome in [2] and in experiment [3] was inactive.
As for `Nc1ccc(C(=O)O)c(O)c1`, the outcome in experiment [5], in experiment [6], in experiment [2] and in experiment [3] was inactive.
Regarding `NS(=O)(=O)c1ccccc1Cl`, the outcome in [5], in experiment [6], in experiment [3] and in experiment [4] was inactive.
As to `CN1CCN(C2=Nc3cc(F)ccc3Cc3ccccc32)CC1`, the result (in experiment [5]; in experiment [6]; in the experiment with PGR (gene 5241) [8]; in [9]; in experiment [10]; with PGR (gene 5241) [11]) was inactive. Further, the outcome (with PGR (gene 5241) [12]; in [13]; in [14]) was inactive.
Turning to `CNC1(C)C2CCC(C2)C1(C)C` (configuration not stated), the result in experiment [5], in [6], in experiment [2] and in experiment [4] was inactive.
